From PubChem BioAssay
ULK1 primary: human ULK1 kinase inhibition, primary screen | O75385 | AlphaScreen Atg13 phosphorylation by ULK1, luminescence | inhibition, % at 5.96 µM | hit rate 1.9% among 30,000 | AID 1259251; in the data active = inhibition above about 43%
ASK1 primary: human ASK1 kinase inhibition, primary screen. Q99683. AlphaScreen MKK6 phosphorylation by ASK1, luminescence. inhibition, % at 7.44 µM. hit rate 0.99% among 22,000. AID 1159602; in the data active = inhibition above about 35%
Target sequence (Q99683 whole entry, looked up): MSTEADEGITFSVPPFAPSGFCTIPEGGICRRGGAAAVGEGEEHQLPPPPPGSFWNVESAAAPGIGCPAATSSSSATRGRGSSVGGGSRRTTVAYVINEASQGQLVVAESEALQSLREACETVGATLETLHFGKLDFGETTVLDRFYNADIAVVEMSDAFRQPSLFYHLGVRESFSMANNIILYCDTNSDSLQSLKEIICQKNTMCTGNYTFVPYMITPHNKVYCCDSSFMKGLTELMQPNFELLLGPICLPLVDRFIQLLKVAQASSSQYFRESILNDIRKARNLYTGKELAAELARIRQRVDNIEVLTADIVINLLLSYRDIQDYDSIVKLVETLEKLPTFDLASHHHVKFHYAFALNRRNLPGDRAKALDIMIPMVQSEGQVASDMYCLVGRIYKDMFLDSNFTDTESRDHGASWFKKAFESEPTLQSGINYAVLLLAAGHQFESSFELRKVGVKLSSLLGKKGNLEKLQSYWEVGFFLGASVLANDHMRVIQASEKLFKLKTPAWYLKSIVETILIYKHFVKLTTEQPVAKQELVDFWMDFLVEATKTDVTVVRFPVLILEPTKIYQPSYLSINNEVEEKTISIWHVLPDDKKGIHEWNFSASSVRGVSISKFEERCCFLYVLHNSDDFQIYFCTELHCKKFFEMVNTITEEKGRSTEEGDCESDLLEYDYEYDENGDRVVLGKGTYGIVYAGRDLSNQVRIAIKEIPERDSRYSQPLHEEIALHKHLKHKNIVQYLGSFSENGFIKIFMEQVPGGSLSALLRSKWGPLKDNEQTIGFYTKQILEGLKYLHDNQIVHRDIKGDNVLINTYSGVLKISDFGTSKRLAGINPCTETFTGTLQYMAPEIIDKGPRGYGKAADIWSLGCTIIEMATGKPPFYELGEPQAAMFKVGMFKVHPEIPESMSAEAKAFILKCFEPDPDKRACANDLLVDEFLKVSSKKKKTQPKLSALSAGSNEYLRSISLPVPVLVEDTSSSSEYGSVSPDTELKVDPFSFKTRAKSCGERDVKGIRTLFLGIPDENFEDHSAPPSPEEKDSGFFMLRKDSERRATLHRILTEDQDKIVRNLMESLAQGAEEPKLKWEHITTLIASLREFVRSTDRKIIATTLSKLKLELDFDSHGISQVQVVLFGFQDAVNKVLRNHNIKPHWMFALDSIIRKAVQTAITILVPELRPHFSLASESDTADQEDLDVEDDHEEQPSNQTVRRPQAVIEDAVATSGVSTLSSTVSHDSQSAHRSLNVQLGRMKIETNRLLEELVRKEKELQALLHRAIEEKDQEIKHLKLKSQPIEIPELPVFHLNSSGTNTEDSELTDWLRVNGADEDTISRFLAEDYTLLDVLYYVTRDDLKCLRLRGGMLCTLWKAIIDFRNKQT
Of the large screens only hits and unclear results are named; the others gave an inactive call; ! = a repeat was not active. Shown are actives, neighbours in structure and some others; about 2.5% of the full set was active somewhere.

Cc1ncn(-c2ccc(Nc3ncc4cccc(-c5cnn(CCN6CCOCC6)c5)c4n3)cc2)n1	ULK1 primary 63.1
Cc1nc(C)n(-c2ccc(Nc3cc(-c4cnn(C)c4)ccn3)cc2)n1	none
Cn1cc(-c2ccc3cnc(Nc4ccc(N5CCOCC5)nc4)nc3c2Cl)cn1	ULK1 primary 78.2
c1nc2c(NCCN3CCOCC3)nc(N3CCC(N4CCOCC4)CC3)nc2n1C1CCCCC1	none
CC(=O)Nc1nc2c3cccc4cccc(c(=O)n2n1)c43	none (no result: ASK1 primary)
Cc1ncn(-c2ccc(Nc3nccc(-c4cc(F)cc(-c5cnoc5)c4)n3)cc2)n1	none
O=C(NCCO)C1CCN(c2ccc(Nc3ccc(C(F)(F)F)cc3)nn2)CC1	ULK1 primary 46.4
Cc1cnc(N2CCN(c3ccccn3)CC2)nc1Nc1ccc(N2CCOCC2)cc1	none
CNC(=O)c1ccccc1Nc1cc(Nc2ccc3c(c2)CCC(=O)N3C)ncc1C(F)(F)F	ULK1 primary 89.5
Cc1cnc(Nc2nccc3ccccc23)nc1NCCN1CCOCC1	none
NCCc1ccc(O)c(O)c1	ULK1 primary 73.8 (no result: ASK1 primary)
Cc1ncn(-c2ccc(Nc3ncc4cccc(-c5ccccn5)c4n3)cc2)n1	ULK1 primary 53.3
O=C(NC1CCN(Cc2ccccc2)CC1)c1cc(N2CCC(N3CCOCC3)CC2)nc2ccccc12	none
COc1cc2nc(Nc3ccccn3)nc(Nc3ccc(N4CCOCC4)cc3)c2cc1OC	none
O=C(Cc1cn(-c2ccc(Nc3ccc(N4CCOCC4)cc3)nn2)c2ccccc12)NCc1ccccc1	none
c1cn(-c2ccc(Nc3nc(Nc4ccc(N5CCOCC5)cc4)c4ncn(-c5ccsc5)c4n3)cc2)cn1	ULK1 primary 46.1
N#Cc1cc(-c2ccnc(Nc3ccc(N4CCNCC4)cc3)n2)cc(N2CCOCC2)c1	ULK1 primary 92.7
CC(=O)Nc1ccc(NC(=O)c2ccnc(-c3ccc(C(=O)NC4CC4)cc3)c2)cc1	ULK1 primary 44.2
CCCN(C(=O)C(C)(C)C)C1CCN(C)CC1	none (no result: ASK1 primary)
CC(C)n1cnc2c(NCc3ccccc3)nc(Nc3ccc(N4CCOCC4)cc3)nc21	none
CNC(=O)c1ccccc1Nc1cc(Nc2ccc(-c3cncnc3)cc2)ncc1C(F)(F)F	ULK1 primary 69.9
COc1ccc(CCNc2cc(Nc3ccccn3)ncn2)cc1	none
COc1ccc(CC(=O)Nc2cc(Nc3ccccc3-c3ncccn3)c(C(F)(F)F)cn2)cc1	none
Nc1ccc(O)c(N)c1	none (no result: ASK1 primary)
Cc1ncn(-c2ccc(Nc3ncc4cccc(-c5cn[nH]c5)c4n3)cc2)n1	ULK1 primary 44.3
Cc1nc(C)n(-c2ccc(Nc3nc(-c4cnn(C)c4)cc(N4CCOCC4)n3)cc2)n1	none
COc1ccc(CCNc2nc(NC3CCN(Cc4ccccc4)CC3)nc3cc(OC)c(OC)cc23)cc1	none
N#Cc1cc(-c2ccnc(Nc3cccc(CN4CCCCC4)c3)n2)cc(N2CCOCC2)c1	ULK1 primary 79.2
Cc1nc(C)n(-c2ccc(Nc3ncc(Br)c(-c4cnn(C)c4)n3)cc2)n1	ULK1 primary 86.5
CC(C)n1cnc2c(Nc3ccc4c(c3)OCO4)nc(Nc3ccc(-n4ccnc4)cc3)nc21	ULK1 primary 55.0
O=C(Nc1ccc(N2CCOCC2)cc1)c1cccc(-c2cccs2)c1	none
Cn1cc(-c2ccc3cnc(Nc4ccccc4)cc3c2)cn1	ULK1 primary 65.7
Nc1nc(Nc2ccccc2)cc(N2CCc3ccccc3C2)n1	none
CCC(NC(C)C)C(O)c1ccc(O)c(O)c1 (stereo not drawn)	none (no result: ASK1 primary)
COc1ccc(-c2nccc(NC3CCN(Cc4ccccc4)CC3)n2)cc1	none
O=C(NCc1cccnc1)c1cnc(Nc2ncccn2)s1	none
CNC(=O)c1cccnc1Nc1cc(NC(=O)Cc2ccc(OC)cc2)ncc1C(F)(F)F	ULK1 primary 43.1
O=C(NC1CC1)c1ccc2cncc(-c3ccsc3)c2n1	none (no result: ASK1 primary)
COc1ccc(-c2ncc(C(=O)NCCN3CCOCC3)s2)cn1	none
OCCNc1nc(Nc2nccc3ccccc23)nc2nc[nH]c12	none
NCC(O)c1ccc(O)c(O)c1 (stereo not drawn)	ULK1 primary 80.3 (no result: ASK1 primary)
COc1ccc(/C=C(\C#N)C(=O)N2CCOCC2)cc1I	none (no result: ASK1 primary)
C/C=C(\CC(NCCCC(OC)OC)c1ccccc1)C[Si](C)(C)C (stereo not drawn)	none
O=C(NCc1ccccc1)c1ccc2cncc(-c3ccccc3)c2n1	ULK1 primary 73.6 (no result: ASK1 primary)
CC(C)n1cnc2c(Nc3ccc4c(c3)OCO4)nc(Nc3ccccc3)nc21	none
CNC(=O)c1ccccc1Nc1cc(NC(=O)Cc2ccc(OC)cc2)ncc1C(F)(F)F	ULK1 primary 70.2
Cc1ncn(-c2ccc(Nc3ncc4cccc(-c5ccncc5F)c4n3)cc2)n1	ULK1 primary 50.8
CNC(=O)c1ccccc1Nc1cc(NC(=O)Cc2ccccc2)ncc1C(F)(F)F	ULK1 primary 57.6
O=C(O)C1CCSCN1 (stereo not drawn)	none (no result: ASK1 primary)
c1cncc(Nc2nc(Nc3ccc(N4CCOCC4)cc3)c3ncn(-c4ccsc4)c3n2)c1	ULK1 primary 48.9
O=S(=O)(c1ccccc1)N1CCC(c2nnc(-c3ccc(F)cc3)o2)CC1	none (no result: ASK1 primary)
Cn1cc(-c2ccc3cnc(Nc4ccc(-n5cnc(N6CCOCC6)n5)cc4)cc3c2)cn1	ULK1 primary 73.7
CNC(=O)c1ccnc(Nc2cc(Nc3ccccc3C(=O)NC)c(C(F)(F)F)cn2)c1	ULK1 primary 86.8
c1cc(Cn2cccn2)cc(Nc2nccc(-c3cncc(N4CCOCC4)c3)n2)c1	ULK1 primary 80.3
COc1cc(CN2CCC(Nc3ccc4[nH]ncc4c3)C2)cc(OC)c1 (stereo not drawn)	none
O=C(NC1CC1)c1ccc(-c2cc(C(=O)NC3CC3)ccn2)cc1	none
Cc1cccc(Nc2ccc3c(cnn3-c3cccc(C(=O)NCCN4CCN(C5CCC5)CC4)c3)c2)c1Cl	none
O=c1nc(-c2cccc(Cl)c2)oc2cccc(O)c12	none (no result: ASK1 primary)
CC(C)n1c(Nc2cccnc2)nc2c(NCc3nc4ccccc4[nH]3)ncnc21	none
CC(=O)Nc1ccc(Nc2nc(N3CCN(c4ccccn4)CC3)nc3c2ncn3Cc2ccc(C(F)(F)F)cc2)cc1	none
Cc1ncn(-c2ccc(Nc3ncc4cccc(-c5ccc(N6CCOCC6)nc5)c4n3)cc2)n1	none
c1ccc2c(-c3nc(Nc4ccc(N5CCOCC5)cc4)c4ncn(-c5ccsc5)c4n3)csc2c1	none
Cn1cc(-c2nc(Nc3ccc(-n4cnc(N5CCOCC5)n4)cc3)ncc2F)cn1	none
Nc1n[nH]c2c(Br)cc(NC(=O)C3COc4ccccc4O3)cc12 (stereo not drawn)	ULK1 primary 57.9
OC1CCN(c2ccc(Nc3nccc(-c4cncc(N5CCOCC5)c4)n3)cc2)CC1	ULK1 primary 67.7
Clc1ccc(-c2cnc(Nc3ccccc3)nc2)cc1	none (no result: ASK1 primary)
CC(C)n1cnc2c(Nc3ccc4c(c3)OCO4)nc(Nc3cnccn3)nc21	ULK1 primary 48.8
Cc1ncn(-c2ccc(Nc3ncc(Cl)c(-c4cnn(C)c4)n3)cc2)n1	ULK1 primary 66.1
N#Cc1ccc(Nc2nccc(-c3cncc(N4CCOCC4)c3)n2)cc1	none
Cc1nc(C)n(-c2ccc(Nc3nccc(-c4cc(F)cc(-c5cnn(C)c5)c4)n3)cc2)n1	none
COCCNC(=O)c1ccc2cncc(-c3ccsc3)c2n1	ULK1 primary 53.2 (no result: ASK1 primary)
CC(C)n1cnc2c(NCc3cccnc3)nc(-c3ccc(C(N)=O)cc3)nc21	none
